Assay outcomes deposited in PubChem BioAssay by several laboratories.
Mtb UGM inh: Mtb UDP-galactopyranose mutase inhibition; actives 0.06% (n = 320,000); purified UGM, fluorescence polarization probe displacement; inhibition, % at 10 µM; in the data active = inhibition above about 10%, passing the limit was not always enough
GDH-TPI counter-1: counter-screen for M. tuberculosis FBA inhibitors: GDH-TPI coupled enzymes; GDH-TPI coupled enzyme counterscreen, NADH absorbance; inhibition, % at 4.8 µM; actives 1.2% (n = 360,000); in the data active = inhibition above about 30%;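 also: 0% = DMSO wells and 100% = wells lacking the enzyme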
Vc quorum ag: induces V. cholerae light production without autoinducers | activation, % at 18.7 µM | V. cholerae BH1578 lux reporter, luminescence, 6 h | actives 0.16% (n = 350,000); in the data active = activation mostly above about 9.7%, no sharp cut-off
RecA intein inh: blocks M. tuberculosis RecA intein splicing. cell-free RecA intein splicing, fluorescence. inhibition, % (test concentration not listed). actives 0.75% (n = 290,000). AID 2221; in the data active = inhibition above about 30%;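 also: 0% = vehicle wells and 100% = reference inhibitor control wells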
FBA Mtb inh: inhibitors of M. tuberculosis fructose-bisphosphate aldolase. AID 588726. inhibition, % at 1 µM. P9WQA3. actives 2.3% (n = 360,000). purified M. tuberculosis FBA, fluorescence read-out;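 also: 0% = vehicle and 100% = reference inhibitor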
Rv3671c inh: Rv3671c (M. tuberculosis) protease inhibition. P9WHR9. AID 2606. inhibition, % at 5.96 µM. actives 0.048% (n = 320,000); in the data active = inhibition above about 38%;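 also: extracellular domain of Rv3671c used as enzyme; 0% = enzyme with DMSO and 100% = no enzyme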
Target sequence (P9WHR9 whole entry, looked up, the tested form may be a part): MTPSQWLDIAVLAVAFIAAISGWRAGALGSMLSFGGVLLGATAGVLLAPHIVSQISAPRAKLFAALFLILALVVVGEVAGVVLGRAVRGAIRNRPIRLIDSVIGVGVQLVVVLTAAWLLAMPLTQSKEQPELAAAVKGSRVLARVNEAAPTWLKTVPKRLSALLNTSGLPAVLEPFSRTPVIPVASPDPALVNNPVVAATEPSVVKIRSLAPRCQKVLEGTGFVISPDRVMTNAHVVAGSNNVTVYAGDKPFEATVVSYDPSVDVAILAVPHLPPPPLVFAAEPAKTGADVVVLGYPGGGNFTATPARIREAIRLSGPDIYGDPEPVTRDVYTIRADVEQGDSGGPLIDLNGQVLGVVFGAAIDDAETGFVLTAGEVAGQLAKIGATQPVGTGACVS
Mtb FBA confirm: Mtb FBA inhibition, confirmed; purified M. tuberculosis FBA, fluorescence read-out; shares compounds with FBA Mtb inh; AID 651616; inhibition, % at 1 µM; actives 78% (n = 5,600);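 also: 0% = vehicle wells and 100% = reference inhibitor wells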
GDH-TPI counter-2: counter-screen for M. tuberculosis FBA inhibitors: GDH-TPI coupled enzyme inhibition. shares compounds with FBA Mtb inh. GDH-TPI coupled enzyme counterscreen, fluorescence. inhibition, % at 1 µM. actives 81% (n = 5,600). AID 652141; in the data active = inhibition above about 10%
An asterisk follows results filed as active; i = inactive; . = no result given; + = active, no number. Rows were chosen to be rich in hits. Some 4.1% of all compounds tested hit in one or more screens of this group. Rule as the data show it, unless noted: active = inhibition above about 27%; inactive = the rest.

SMILES | Mtb UGM inh | GDH-TPI counter-1 | Vc quorum ag | RecA intein inh | FBA Mtb inh | Rv3671c inh | Mtb FBA confirm | GDH-TPI counter-2
O=C(COC(=O)c1ccc([N+](=O)[O-])o1)NCc1ccc2c(c1)OCO2 | 3 | 7 | i | . | -2 | -25 | . | .
CCCCC(=O)Nc1cc(N(C)C)nc2ccccc12 | 0 | 14 | 1 | 0 | 35* | 7 | + | +
CN(C)S(=O)(=O)c1cccc(NC(=O)C2Cc3ccccc3CN2C(=O)c2ccccc2)c1 (stereo unspecified) | 2 | 9 | 0 | 4 | 2 | 1 | . | .
Cc1ccc(NS(=O)(=O)c2ccc(C(=O)N3CCN(S(=O)(=O)c4ccccc4)CC3)cc2)cc1 | -1 | 4 | i | 5 | 3 | 1 | . | .
O=C(NC(=S)Nc1cccc(Cl)c1Cl)C1CC1 | -1 | -2 | i | -1 | 0 | -7 | . | .
CC(=O)Oc1ccc2c(=O)c(-c3ccccc3)coc2c1 | 0 | 0 | 0 | 5 | 15 | 9 | . | .
Cc1ccc(OCc2cc(C(=O)N(C)Cc3cc(C4CC4)n[nH]3)no2)cc1C | 1 | 5 | 1 | 5 | 0 | -5 | . | .
Cc1c(C)c2ccc(OCC(=O)NCCCn3ccnc3)cc2oc1=O | 0 | 13 | 0 | 1 | 62* | -5 | 195* | 138*
c1csc(CNc2nc(Oc3ccncc3)c3sccc3n2)c1 | . | 5 | -1 | . | 43* | . | 65* | 51*
CCN(CC)CCN1C(=O)C(=O)/C(=C(/O)c2ccc(S(=O)(=O)N3CCOCC3)cc2)C1c1ccc(Cl)cc1 (stereo unspecified) | 1 | 0 | i | -1 | 1 | -2 | . | .
O=[N+]([O-])c1ccc2nc(NN=Cc3ccc(O)cc3)sc2c1 | . | 9 | i | . | -6 | . | . | .
N#Cc1nnn2c1nc(N)c1c(F)cccc12 | 2 | 3 | 0 | -1 | 32* | -1 | 170* | 143*
CCNC(=O)/C(C#N)=C/c1c(N2CCN(C)CC2)nc2c(C)cccn2c1=O | -1 | 3 | 8 | -14 | 59* | -3 | 96* | 73*
Cc1c(OCC(=O)NCCCn2ccnc2)ccc2c3c(c(=O)oc12)CCCC3 | -1 | 8 | 1 | 2 | 31* | 1 | 76* | 64*
C=CCNC(=O)/C(C#N)=C/c1c(N2CCN(c3ccccc3)CC2)nc2c(C)cccn2c1=O | 1 | 6 | 0 | -56 | 25 | -10 | . | .
Cc1cc(C(O)c2ncc(-c3cccc4ccccc34)[nH]2)ccc1F (stereo unspecified) | . | 3 | -1 | . | 40* | . | 56* | 41*
Cc1ccc(S(=O)(=O)Nc2ccccc2C(=O)NCc2cccnc2)cc1 | -1 | -2 | 0 | -3 | 51* | -5 | 59* | 48*
CCN1CCCC1CNC(=O)c1cc2c(-c3ccc(Cl)cc3)nn(C)c2s1 (stereo unspecified) | 1 | 4 | 0 | 3 | 22 | -7 | . | .
CCOC(=O)c1cc2c(=O)n3cccc(C)c3nc2n(CC2CCCO2)c1=NC(C)=O (stereo unspecified) | -2 | 6 | 0 | -1 | 79* | -2 | 90* | 68*
Cc1c(O)ccc2c(CC(=O)N[C@@H](Cc3c[nH]c4ccccc34)C(=O)O)cc(=O)oc12 | 1 | 9 | i | 1 | 38* | 5 | 89* | 62*
CCOC(=O)CSc1nc(-c2ccncc2)ccc1C#N | -2 | 20 | i | -1 | 14 | 1 | . | .
COc1ccc2cc(C(=O)NCc3ccco3)c(=O)oc2c1 | -5 | 33* | 0 | -4 | 46* | 7 | 35* | 26*
Oc1ccccc1C1=NN(c2ccccc2)C(c2ccc(F)cc2)C1 (stereo unspecified) | 2 | 1 | i | -11 | 1 | . | . | .
CC(C)CCN(CCC(C)C)CC(O)Cn1c2ccccc2c(=O)c2ccccc21 (stereo unspecified) | -3 | -2 | 0 | i | 31* | 3 | 45* | 35*
CCOc1ccc(S(=O)(=O)N2CCN(C(=O)c3ccc(-n4cncn4)c([N+](=O)[O-])c3)CC2)cc1 | 3 | 11 | 0 | 0 | -1 | -4 | . | .
O=C(O)c1ccc(N/N=C/c2ccc(-c3ccc(Cl)cc3Cl)o2)cc1 | 2 | 28 | 0 | -33 | 21 | 25 | . | .
